Laboratory results: PubChem BioAssay
The source made the active and inactive calls.

Tests used:
[1] = small molecules captured by biotinylated probe aFSTL3 – biochemical, small-molecule microarray, fluorescence 635/667, stem cell growth factor project, primary screen (AID 1064); conditions: higher = more signal;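 further: measures binding of the biotinylated anti-FSTL3 antibody to printed compounds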
[2] = binders from COS7 lysate, DM2A8 probe, primary screen, torsin A project, cell lysate, small-molecule microarray, fluorescence 635/667 (AID 1065); conditions: higher = more signal, COS7 lysate expressing mutant human TOR1A
[3] = small molecules captured by biotinylated probe aFGF2 – biochemical, small-molecule microarray, fluorescence 635/667, stem cell growth factor project, primary screen (AID 1067); conditions: higher = more signal;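 further: measures binding of biotinylated aFGF2 protein to printed compounds on slides; z-score merges feature fluorescence and signal-to-noise across triplicate slides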
[4] = small molecules captured by biotinylated probe aFGF10 – biochemical, small-molecule microarray, fluorescence 635/667, stem cell growth factor project, primary screen (AID 1071); conditions: higher = more signal;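 further: score merges 667 nm spot intensity and signal to noise from triplicate slides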
[5] = target: Neurogenic locus notch homolog protein 2 (Homo sapiens) (UniProt Q04721); test: small molecules binding Notch2 protein – biochemical, small-molecule microarray, 635 nm fluorescence, stem cell growth factors, primary screen (AID 1073); conditions: higher = more signal
[6] = target: Pro-neuregulin-1, membrane-bound isoform (Homo sapiens) (UniProt Q02297); test: small molecules binding neuregulin-1 protein – biochemical, small-molecule microarray, fluorescence 635/667, psychiatric disease protein project, primary screen (AID 1075); conditions: NRG1 binding, 635 nm fluorescence, higher = more signal;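 further: score combines 667 nm spot fluorescence with signal to noise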
[7] = system: Neuregulin-1 EGF-like domain; test: small molecules binding NRG1 EGF domain – biochemical, small-molecule microarray, 635 nm fluorescence, primary screen (AID 1081); conditions: higher = more signal;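 further: binding of the protein to compounds printed on small-molecule microarray slides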
[8] = FRG1 expression reporter modulators in myotubes – cell-based, C2C12 myotubes, firefly/Renilla luciferase, luminescence, FRG1 inhibition for FSHD, primary screen (AID 1084); conditions: FRG1 promoter luciferase, higher = more signal, called active from +8 up or from −8 down
[9] = small molecules captured by biotinylated probe aFST – biochemical, small-molecule microarray, fluorescence 635/667, stem cell growth factor project, primary screen (AID 1086); conditions: higher = more signal;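 further: score merges 667 nm fluorescence with signal-to-noise of each printed compound spot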
[10] = binders of probe aHhip on microarray, primary screen, stem cell growth factor project, biochemical, small-molecule microarray, fluorescence 635/667 (AID 1087); conditions: higher = more signal;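 further: score merges spot fluorescence at 667nm with spot signal to noise ratio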

Sequence of Neurogenic locus notch homolog protein 2 (Homo sapiens) (Q04721 whole entry, looked up, canonical isoform): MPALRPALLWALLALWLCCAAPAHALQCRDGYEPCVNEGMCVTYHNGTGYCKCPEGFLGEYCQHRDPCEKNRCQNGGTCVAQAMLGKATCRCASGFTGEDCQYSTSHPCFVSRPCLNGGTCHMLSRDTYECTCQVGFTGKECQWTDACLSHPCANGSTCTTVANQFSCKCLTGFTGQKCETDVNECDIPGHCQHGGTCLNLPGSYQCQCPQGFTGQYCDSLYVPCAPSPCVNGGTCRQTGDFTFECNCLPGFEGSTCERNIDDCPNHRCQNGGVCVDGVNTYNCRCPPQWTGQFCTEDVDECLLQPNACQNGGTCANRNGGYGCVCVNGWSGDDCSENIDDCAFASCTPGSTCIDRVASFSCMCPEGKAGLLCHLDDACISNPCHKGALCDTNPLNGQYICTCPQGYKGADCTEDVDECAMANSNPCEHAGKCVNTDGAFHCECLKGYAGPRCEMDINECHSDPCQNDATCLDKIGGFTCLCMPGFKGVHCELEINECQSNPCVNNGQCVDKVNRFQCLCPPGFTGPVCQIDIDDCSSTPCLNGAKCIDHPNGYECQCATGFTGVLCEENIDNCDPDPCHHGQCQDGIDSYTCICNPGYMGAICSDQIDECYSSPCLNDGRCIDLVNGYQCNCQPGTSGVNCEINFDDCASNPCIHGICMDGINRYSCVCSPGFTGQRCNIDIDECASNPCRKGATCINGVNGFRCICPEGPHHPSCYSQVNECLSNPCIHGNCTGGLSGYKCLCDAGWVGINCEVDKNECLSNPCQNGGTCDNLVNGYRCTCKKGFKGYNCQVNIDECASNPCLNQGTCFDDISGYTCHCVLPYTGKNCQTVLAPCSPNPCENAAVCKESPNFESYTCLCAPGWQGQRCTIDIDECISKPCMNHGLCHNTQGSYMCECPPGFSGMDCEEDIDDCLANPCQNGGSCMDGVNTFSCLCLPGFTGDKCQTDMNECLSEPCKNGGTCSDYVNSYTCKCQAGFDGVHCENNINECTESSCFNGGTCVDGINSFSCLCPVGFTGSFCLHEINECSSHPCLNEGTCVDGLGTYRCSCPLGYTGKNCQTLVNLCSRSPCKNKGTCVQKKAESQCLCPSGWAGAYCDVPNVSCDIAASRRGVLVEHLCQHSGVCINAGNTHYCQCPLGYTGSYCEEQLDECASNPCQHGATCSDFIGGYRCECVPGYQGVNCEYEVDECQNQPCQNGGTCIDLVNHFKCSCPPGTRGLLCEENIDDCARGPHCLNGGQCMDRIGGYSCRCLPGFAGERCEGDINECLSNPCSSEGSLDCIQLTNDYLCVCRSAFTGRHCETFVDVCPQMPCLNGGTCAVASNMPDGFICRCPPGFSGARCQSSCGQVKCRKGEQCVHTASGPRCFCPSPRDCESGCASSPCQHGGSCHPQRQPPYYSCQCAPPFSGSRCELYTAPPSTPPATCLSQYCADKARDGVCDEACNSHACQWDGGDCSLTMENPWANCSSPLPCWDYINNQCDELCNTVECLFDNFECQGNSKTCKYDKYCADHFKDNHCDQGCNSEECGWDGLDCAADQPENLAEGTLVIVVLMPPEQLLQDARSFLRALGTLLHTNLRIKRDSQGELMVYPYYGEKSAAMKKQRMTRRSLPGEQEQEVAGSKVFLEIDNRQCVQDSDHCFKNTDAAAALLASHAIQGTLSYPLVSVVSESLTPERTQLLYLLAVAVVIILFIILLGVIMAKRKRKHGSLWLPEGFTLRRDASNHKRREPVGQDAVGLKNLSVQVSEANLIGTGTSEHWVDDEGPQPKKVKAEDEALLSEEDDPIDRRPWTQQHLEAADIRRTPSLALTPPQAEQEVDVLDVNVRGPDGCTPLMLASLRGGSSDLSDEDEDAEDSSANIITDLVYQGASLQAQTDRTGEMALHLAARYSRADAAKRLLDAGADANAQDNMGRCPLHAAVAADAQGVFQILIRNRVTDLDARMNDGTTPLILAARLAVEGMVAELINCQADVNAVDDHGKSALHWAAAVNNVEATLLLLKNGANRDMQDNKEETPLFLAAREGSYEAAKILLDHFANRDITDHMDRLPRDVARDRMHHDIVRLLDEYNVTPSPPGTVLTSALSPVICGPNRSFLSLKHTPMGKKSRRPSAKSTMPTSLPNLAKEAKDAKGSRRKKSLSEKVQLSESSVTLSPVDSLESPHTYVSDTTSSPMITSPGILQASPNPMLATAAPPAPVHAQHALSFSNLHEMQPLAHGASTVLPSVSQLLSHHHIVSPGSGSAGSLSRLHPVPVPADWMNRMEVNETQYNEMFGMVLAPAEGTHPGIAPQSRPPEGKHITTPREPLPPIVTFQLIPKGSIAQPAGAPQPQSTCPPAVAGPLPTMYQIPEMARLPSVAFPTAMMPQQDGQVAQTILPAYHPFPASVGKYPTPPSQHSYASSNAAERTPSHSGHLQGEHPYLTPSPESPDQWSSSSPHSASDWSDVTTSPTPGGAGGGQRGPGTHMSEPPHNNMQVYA
Sequence of Pro-neuregulin-1, membrane-bound isoform (Homo sapiens) (Q02297 whole entry, looked up, the tested form may be a part, canonical isoform): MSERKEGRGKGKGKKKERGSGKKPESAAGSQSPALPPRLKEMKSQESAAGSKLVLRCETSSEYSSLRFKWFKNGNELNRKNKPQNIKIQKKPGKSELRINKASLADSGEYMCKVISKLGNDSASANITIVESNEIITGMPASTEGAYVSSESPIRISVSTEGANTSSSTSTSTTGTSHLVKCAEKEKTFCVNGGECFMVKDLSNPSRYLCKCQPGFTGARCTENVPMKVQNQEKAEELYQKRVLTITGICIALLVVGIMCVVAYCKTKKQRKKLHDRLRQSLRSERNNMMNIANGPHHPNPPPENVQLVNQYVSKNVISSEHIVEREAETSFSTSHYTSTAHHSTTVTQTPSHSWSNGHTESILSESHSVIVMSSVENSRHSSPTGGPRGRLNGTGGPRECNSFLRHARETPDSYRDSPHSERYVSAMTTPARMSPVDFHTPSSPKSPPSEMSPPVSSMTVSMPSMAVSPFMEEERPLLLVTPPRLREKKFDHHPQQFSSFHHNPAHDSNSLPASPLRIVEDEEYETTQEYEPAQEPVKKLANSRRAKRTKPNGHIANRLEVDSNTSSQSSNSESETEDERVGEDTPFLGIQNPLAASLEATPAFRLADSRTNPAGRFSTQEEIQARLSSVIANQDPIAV

Row | SMILES | composite z-score [1] | composite z-score [2] | composite z-score [3] | composite z-score [4] | composite z-score [5] | composite z-score [6] | composite z-score [7] | z-score [8] | composite z-score [9] | composite z-score [10]
1 | COC(=O)c1c(CC[C@@H](CO)NC(=O)N[C@H](Cn2cc(-c3cncn3C)nn2)C(C)C)oc(C(C)=O)c1C(=O)OC | -0.151 | 0.874 | -0.043 | 0.66 | 0.193 | 0.692 | 1.09 | 0.0938 (inactive) | -0.201 | -0.261
2 | CCCC[C@@H]1C[C@H]1[C@@H](NC(=O)c1ccccc1)c1ccccc1C(F)(F)F | 0.135 | 0.281 | 0.149 | 0.189 | 1.13 | 1.97 | 0.828 | 0.822 (inactive) | 0.819 | -0.189
3 | O=C1C2C=CC(C(O)Cc3ccccc3)N(Nc3ccc([N+](=O)[O-])cc3)C2C(=O)N1c1ccccc1 (stereo not given) | 0.159 | -0.0657 | -0.06 | 0.699 | 1.15 | 1.83 | 1.33 | 1.19 (inactive) | 0.638 | 0.413
4 | COCCOC(=O)N1C(=O)[C@@]2(c3cc(C#CCC(C(=O)OC)C(=O)OC)ccc31)[C@H](c1ccccc1OCCO)N1[C@H](c3ccccc3)[C@H](c3ccccc3)OC(=O)[C@H]1[C@@H]2C(=O)N1CCCCCCC1 | 3.6 | 0.618 | 0.486 | 0.388 | 0.966 | 0.889 | 1.33 | -0.0751 (inactive) | 2.9 | 2.32
5 | CO[C@H]1COC(=O)CC=C[C@H](C)[C@@H](OC)COC(=O)[C@H](Cc2ccccc2)NC(=O)CC=C[C@@H]1C | -0.304 | 1.36 | -0.167 | -1.09 | -1.79 | -0.806 | -1.09 | -1.01 (inactive) | -0.463 | 0.0524
6 | CO[C@H]1COC(=O)[C@H](C)NC(=O)CC=C[C@@H](C)[C@H](NS(=O)(=O)c2ccc(C)cc2)COC(=O)CC=C[C@@H]1C | -0.734 | 1.84 | -0.172 | 0.0871 | -0.543 | -0.455 | -0.775 | -1.27 (inactive) | 0.0005 | -0.199
7 | C=CC[C@]1(C(=O)O)N=C(c2ccc(OCCCO)cc2)O[C@H]1c1ccccc1N=[N+]=[N-] | 1.17 | -0.258 | -0.101 | 0.427 | -0.16 | 0.215 | 0.686 | 4.6 (inactive) | 0.489 | -0.403
8 | C=CCN1C(=O)[C@@]2(Cc3ccccc3)N=C(c3ccc(OCCCO)cc3)O[C@H]2c2ccccc21 | 1.02 | 0.22 | 0.0714 | 0.0096 | 0.895 | 0.14 | 1.14 | -2.86 (inactive) | 0.691 | -0.132
9 | Cc1ccc(N2C(=O)c3ccccc3[C@](C)(C(=O)O)[C@@H]2c2ccc(CO)cc2)nc1 | 1.5 | -0.461 | -0.224 | -1.1 | -1.52 | 1.91 | -0.402 | 0.744 (inactive) | -0.663 | -0.181
10 | CC(=O)NCCCC[C@@H]1NC(=O)[C@H]2C[C@@H](C(=O)NCCCCCCN(C)C)[C@@H](c3ccc(O)cc3)N2C1=O | -0.463 | 1.68 | -0.0876 | 0.785 | 0.269 | 1.43 | 1.48 | 4.59 (inactive) | 0.31 | 0.0401
11 | COc1ccc(C(O)C2C=CC3C(=O)N(C)C(=O)C3N2N2CCCCC2)cc1OCc1ccccc1 (stereo not given) | 0.556 | -0.599 | -0.0135 | 0.49 | 1.57 | 1.52 | 1.27 | 0.451 (inactive) | 0.994 | 0.232
12 | CO[C@H]1COC(=O)[C@H](Cc2ccccc2)NC(=O)CC=C[C@@H](C)[C@H](OC)COC(=O)CC=C[C@@H]1C | -0.453 | 0.421 | -0.0643 | 0.324 | -0.156 | 0.131 | 0.316 | -0.244 (inactive) | 0.244 | -0.504
13 | CO[C@@H]1COC(=O)CC=C[C@@H](C)[C@H](OC)COC(=O)CC=C[C@H]1C | -0.762 | 1.22 | -0.14 | -0.228 | -0.541 | -0.503 | -0.366 | 0.211 (inactive) | 0.169 | -0.16
14 | O=C1c2ccccc2[C@](Cc2ccccc2I)(C(=O)NCc2ccccc2)[C@H](c2ccc(CO)cc2)N1Cc1ccccc1C(F)(F)F | 0.988 | 0.077 | -0.131 | -0.787 | -1.28 | 0.385 | -0.56 | -1.98 (inactive) | -0.318 | -0.134
15 | NC(=O)NCC#Cc1ccc2c(c1)[C@]1(C(=O)N2)[C@H](c2ccccc2OCCO)N2[C@H](c3ccccc3)[C@H](c3ccccc3)OC(=O)[C@H]2[C@@H]1C(=O)N1CCN(c2ncccn2)CC1 | 0.533 | 0.195 | -0.0145 | 0.499 | 0.583 | 1.19 | 1.07 | -0.112 (inactive) | 0.315 | -0.0994
16 | C[C@@H]1CC[C@H]2C(=O)N3CCC[C@H]3C(=O)N2[C@H]1c1ccc(Br)cc1 | -0.162 | 0.0769 | -0.11 | -0.121 | -0.829 | -0.267 | 0.0421 | -0.228 (inactive) | -0.0423 | 0.0274
17 | Cc1ccc(S[C@]2(C(=O)NC(C)C)CC(=O)N(C3Cc4ccccc4C3)[C@@H]2c2ccc(CO)cc2)cc1 | -0.796 | 0.172 | -0.148 | 0.301 | -0.586 | 1.42 | 0.62 | -2.74 (inactive) | -0.554 | -0.292

Row | SMILES | composite z-score [1] | composite z-score [2] | composite z-score [3] | composite z-score [4] | composite z-score [5] | composite z-score [6] | composite z-score [7] | z-score [8] | composite z-score [9] | composite z-score [10]
18 | O=C/C=C/c1ccccc1Cl | 0.206 | -0.0907 | -0.093 | -0.0502 | -0.221 | 1.05 | -0.118 | 1.58 (inactive) | 0.224 | 0.171
19 | NC(=O)NCC#Cc1ccc2c(c1)[C@]1(C(=O)N2)[C@H](C(N)=O)[C@H]2C(=O)O[C@H](c3ccccc3)[C@H](c3ccccc3)N2[C@@H]1c1ccccc1OCCO | 0.163 | 0.494 | 0.0143 | 0.0467 | 0.335 | 0.221 | -0.0706 | -0.317 (inactive) | 0.597 | -0.0645
20 | O=C(NCC(O)CO)[C@]1(Cc2ccccc2)N=C(c2ccc(OCCCO)cc2)O[C@@H]1c1ccccc1 (stereo not given in full) | 1.09 | 2.15 | -0.104 | -0.512 | 0.271 | 0.951 | 0.868 | -1.63 (inactive) | 0.864 | 0.189
21 | CO[C@H]1COC(=O)CC=C[C@H](C)[C@@H](OC)COC(=O)CC=C[C@@H]1C | -0.623 | 1.7 | -0.0775 | 0.227 | -0.209 | -0.768 | 0.692 | -1.12 (inactive) | -0.055 | -0.0994
22 | Cc1ccc(S[C@]2(C(=O)O)CC(=O)N(Cc3cc(C(F)(F)F)cc(C(F)(F)F)c3)[C@@H]2c2ccc(CO)cc2I)cc1 | 0.793 | 0.0039 | -0.103 | 0.002 | -1.18 | 1.28 | 0.603 | 0.419 (inactive) | -0.292 | 0.0373
23 | Cc1ccc(N2C(=O)c3ccccc3[C@@H](C(=O)NCC(F)(F)F)[C@@H]2c2ccc(CO)cc2)nc1 | 1.83 | -1.33 | -0.195 | -1.11 | -2.11 | 1.15 | 1.26 | -0.307 (inactive) | -0.869 | -0.539
24 | C=CC[C@@]12N=C(c3ccc(OCCCO)cc3)O[C@@H]1c1ccccc1CN(Cc1ccccc1)C2=O | 1.36 | 0.845 | -0.0043 | 0.245 | 0.477 | 0.713 | 1.16 | -4 (inactive) | 0.15 | -0.138
25 | CCCC[C@H]1OB(O)C[C@H]2C1=C(COC)C[C@H]1C(=O)N(Cc3ccccc3)C(=O)[C@H]12 | -0.193 | 0.323 | 0.0644 | 0.3 | 0.908 | 0.173 | -0.334 | -0.788 (inactive) | 0.633 | 0.124
26 | COc1cc(CO)cc(I)c1O[C@H]1C=C(C(=O)NCCO)C[C@@H](NCCc2c[nH]c3ccccc23)[C@@H]1O | 0.318 | 0.52 | 0.0019 | 1.01 | 0.832 | -0.0224 | 1.01 | -0.389 (inactive) | 0.714 | -0.184
27 | C=CC[C@@]1(C(=O)N2CCOCC2)N=C(c2ccc(OCCCO)cc2)O[C@@H]1c1ccccc1 | -0.487 | 1.2 | -0.117 | 0.351 | 0.369 | 1.12 | 1.08 | -1.36 (inactive) | -0.298 | -0.712
28 | O=C(NCC(F)(F)F)[C@@H]1c2ccccc2C(=O)N(Cc2ccccc2Cl)[C@H]1c1ccc(CO)cc1 | 1.39 | -0.338 | -0.0964 | -0.601 | -1.37 | -0.341 | 1.39 | -1.3 (inactive) | 0.214 | -0.47
29 | C=C(COC)/C(=C/C[C@@H](OC(C)=O)c1cccc(OCCO)c1)c1cc(C(=O)OC)ccc1OC | 0.0462 | 0.361 | -0.103 | 0.396 | -0.0821 | -0.582 | 0.597 | -0.637 (inactive) | 0.105 | 0.0274
30 | O=C1O[C@H](c2ccccc2)[C@H](c2ccccc2)N2[C@H]1[C@@H](C(=O)NC[C@H](O)c1ccccc1)[C@]1(C(=O)Nc3ccc(C#CC4=CCCCC4)cc31)[C@H]2c1ccc(OCCO)cc1 | 0.0854 | 0.21 | -0.0579 | 0.423 | 1.04 | 0.413 | 1.02 | 0.315 (inactive) | 0.681 | 0.136
31 | C=CCNC(=O)[C@H]1[C@@H]2C(=O)O[C@@H](c3ccccc3)[C@@H](c3ccccc3)N2[C@@H](c2ccccc2OCCO)[C@]12C(=O)N(C(=O)OCCOC)c1ccc(C#CCNC(N)=O)cc12 | 0.173 | 0.912 | -0.0547 | 0.149 | 0.284 | 1.32 | 1.06 | -1.53 (inactive) | 0.428 | 0.0623
32 | CCOC(=O)C[C@H]1[C@H](OC(=O)Cc2ccc3c(c2)OCO3)[C@@H](NC(=O)CC(C)C)c2cc(OCCCO)ccc2N1C(=O)c1ccccc1 | -0.0798 | 0.128 | 0.0021 | 0.782 | 0.797 | -0.0284 | 0.855 | -1.2 (inactive) | 0.0004 | -0.0994
33 | CO[C@@H]1COC(=O)CC=C[C@H](C)COC(=O)[C@H](Cc2ccccc2)NC(=O)CC=C[C@H]1C | -1.68 | 1.69 | -0.265 | -0.416 | -1.04 | -0.409 | 0.517 | -0.533 (inactive) | -0.515 | -0.179
